Source: PubChem (several laboratories)
tim23-1 inh = growth inhibitors of tim23-1 mutant yeast, primary screen, luminescence, uHTS | S. cerevisiae tim23-1 growth, BacTiter-Glo luminescence, 24 h | inhibition, % at 20 µM | hit rate 1.3% among 330,000 | AID 463212, 2010;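 active = growth inhibition of the mutant yeast at or above 50%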;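 note: temperature-sensitive mutant grown at 25 °C; plate controls were DMSO-treated mutant yeast for no effect and medium wells lacking yeast for full effect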
Beta2AR agonist = beta2AR agonists driving receptor internalization, primary screen, cell-based, FAP fluorogen, flow cytometry; Am2.2-beta2AR cells; response, % (test concentration not listed); Beta-2 adrenergic receptor (Homo sapiens), P07550; AID 504454, 2011; hit rate 0.43% among 340,000;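 active = response above a set limit, near 3 SD of response in nonfluorescent compounds, cut at about 42% in these data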
Target sequence (P07550 whole entry, looked up): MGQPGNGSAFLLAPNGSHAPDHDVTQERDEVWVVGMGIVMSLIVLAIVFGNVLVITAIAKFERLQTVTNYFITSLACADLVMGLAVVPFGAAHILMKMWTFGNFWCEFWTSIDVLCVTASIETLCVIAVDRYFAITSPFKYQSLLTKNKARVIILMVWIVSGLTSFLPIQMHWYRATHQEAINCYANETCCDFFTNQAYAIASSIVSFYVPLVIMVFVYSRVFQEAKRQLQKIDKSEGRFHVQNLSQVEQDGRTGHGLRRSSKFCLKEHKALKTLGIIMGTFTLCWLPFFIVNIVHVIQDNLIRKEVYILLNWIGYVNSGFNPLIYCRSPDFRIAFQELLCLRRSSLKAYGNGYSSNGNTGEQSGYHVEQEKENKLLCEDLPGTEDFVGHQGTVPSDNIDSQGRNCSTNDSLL
tim10-1 inh = growth inhibitors of tim10-1 mutant yeast, primary screen, luminescence, uHTS | hit rate 2.2% among 330,000 | inhibition, % at 20 µM | AID 463190, 2010 | S. cerevisiae tim10-1 ts strain growth, BacTiter-Glo, 24 h;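 active = inhibition of at least 40%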;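 note: mutant grown at 25 °C; 0% = DMSO wells with yeast and 100% = wells holding no yeast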
PfHsp90 yeast 2 = growth inhibition of PfHsp90-expressing yeast, primary screen, antimalarial PfHsp90 inhibitor project, S. cerevisiae, BacTiter-Glo luminescence, single point, set 2. inhibition, % at 9.4 µM. hit rate 0.32% among 310,000. AID 504621, 2011. BacTiter-Glo ATP, 48 h; yeast lacking PDR1 and PDR3 efflux regulators;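 active = every replicate shows inhibition above about 80%, whatever the replicate mean, limit read from the data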;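 note: 0% = DMSO neutral controls and 100% = 20 µM radicicol positive controls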
TIM10 inh = growth inhibitors of isogenic TIM10 control yeast, primary screen, counter-screen for tim10-1 yeast inhibitor project, luminescence, uHTS | S. cerevisiae TIM10 strain growth, BacTiter-Glo luminescence, 24 h | inhibition, % at 10 µM | hit rate 1.4% among 330,000;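 active = inhibition of 40% or more at the single tested concentration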;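 note: wild-type TIM10 isogenic control strain grown at permissive 25 °C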
tim23-1 conf = tim23-1 mutant yeast growth inhibitors, confirmation, luminescence, single concentration | shares compounds with tim23-1 inh | S. cerevisiae tim23-1 growth, BacTiter-Glo luminescence, 24 h | inhibition, % at 20 µM | hit rate 83% among 4,400 | AID 463218, 2010;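 active = inhibition above about 39% in either of two replicate wells at 20 µM, limit read from the data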;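 note: temperature-sensitive tim23-1 mutant grown at 25 °C; 0% = DMSO wells with yeast and 100% = medium wells without yeast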
* = called active by the depositor; . = no result given. Only some compounds are listed: those with a hit (about 3.8% of all), similar ones and a draw of the others.

SMILES | tim23-1 inh | Beta2AR agonist | tim10-1 inh | PfHsp90 yeast 2 | TIM10 inh | tim23-1 conf
Cc1ccc(Nc2nc(-c3cccnc3)cs2)cc1Cl | 21 | -7 | 12 | -29 | 22 | .
Cc1cc(Br)cc(C=Nc2ccc(N3CCOCC3)cc2)c1O | 38 | 6 | 22 | 6 | -2 | .
CCn1ccnc1CN(C)Cc1cn(-c2ccc(C)cc2)nc1-c1ccc(F)cc1 | -11 | 2 | 23 | 18 | 3 | .
CCCC1=Nc2cc(C(=O)N3CCN(c4ccccn4)CC3)ccc2Sc2ccc(C)cc21 | 17 | 2 | 17 | -19 | 24 | .
O=[N+]([O-])c1cc(S(=O)(=O)O)cc([N+](=O)[O-])c1NN(c1ccccc1)c1ccccc1 | 11 | 9 | 18 | -28 | 4 | .
CC1CCN(c2nnc(N3CCC(C)CC3)c3ccccc23)CC1 | 70* | -4 | 13 | -4 | 15 | 57*
COc1cccc(Nc2nc(-c3ccccc3)nc3ccccc23)c1 | 50* | -1 | 27 | -80 | 38 | 45*
O=C(NNC(=O)c1ccc(F)cc1F)c1ccc(-n2cnnn2)cc1 | -8 | 3 | -23 | 15 | 0 | .
Cc1cccc(NC(=S)NC(=O)/C=C/c2ccco2)n1 | 57* | -5 | 23 | . | 21 | 40*
Cc1cc(C)cc(NC(=O)CSc2nnc(CNC(=O)c3ccco3)n2C)c1 | 14 | -7 | -8 | -11 | 14 | .
CCOC(=O)C1(Cc2ccccc2C)CCCN(C(=O)c2ccc(OC)o2)C1 (centres undefined) | 28 | 1 | 28 | 7 | 2 | .
Cc1nc2sc(C(c3ccc(Cl)cc3)N3CCOCC3)c(O)n2n1 (centres undefined) | 53* | -2 | -1 | 8 | 1 | 8
CC(C)C[C@@H](CN)NC(=O)c1nc[nH]c1C(=O)N[C@@H](CC(=O)O)C(=O)CNC[C@H](C)NC(=O)c1nc[nH]c1C(=O)N[C@@H](CC(=O)O)C(=O)O | . | -12 | . | 24 | . | .
O=C(Oc1ccc(-c2csnn2)cc1)c1cccs1 | -10 | 2 | -4 | -23 | -7 | .
Cc1cccc(C(=O)Oc2cccc3c(O)cccc23)c1 | 69* | 0 | 0 | -14 | 21 | 51*
O=C(c1ccc2c(=O)n(Cc3ccccc3Cl)c(=S)[nH]c2c1)N1CCCC1 | -4 | 2 | -2 | 31 | 9 | .
COc1ccc(CN2CCN(C(=O)c3cccc4ccccc34)CC2)cc1Br | 50* | 5 | -7 | -12 | 4 | 19
CCOC(=O)C1=C(C)N=c2s/c(=C\c3ccncc3)c(=O)n2C1c1ccc2c(c1)OCO2 (centres undefined) | 53* | 17 | 40 | . | 23 | 49*
CC(C)C(=O)Nc1cccc(-c2nc3ccccc3c(=O)o2)c1 | 18 | 14 | 19 | 16 | 12 | .
CC(C)N(Cc1ccccc1)S(=O)(=O)N(C)C | 76* | -4 | -10 | 13 | -3 | 8
N#CC(C#N)=C(N)Nc1cccc(Cl)c1 | -16 | -2 | -15 | 0 | -3 | .
COCCCn1c(=O)c2sccc2n(Cc2cc(C(=O)OC)ccc2OC)c1=O | 19 | -2 | -4 | 11 | 15 | .
Cc1noc(C)c1CSc1nc2ccccc2c(=O)n1-c1ccccc1 | 52* | -6 | 32 | -37 | 13 | 45*
CC(=O)N1c2ccc(S(=O)(=O)NCC3CCC(C(=O)N4CC(C)CC(C)C4)CC3)cc2CC1C (centres undefined) | -3 | -11 | -1 | 8 | 1 | .
O=C(O)c1cccc(-c2ccc(/C=N/n3cnc4sc5c(c4c3=O)CCCC5)o2)c1 | 52* | . | 29 | . | 0 | 22
SMILES | tim23-1 inh | Beta2AR agonist | tim10-1 inh | PfHsp90 yeast 2 | TIM10 inh | tim23-1 conf
O=C1/C(=C/c2ccccc2Cl)SC(=S)N1CCCC(=O)N(CCO)c1ccccc1 | 56* | -1 | 33 | -9 | 22 | 48*
O=[N+]([O-])c1nn(-c2ccc3c(c2)OCCO3)n(O)c1=Nc1ccccc1 | 53* | 4 | 36 | -91 | 5 | 23
Cc1ccc(-c2nnc(N3CCCCC3)c3ccccc23)cc1 | 54* | 1 | 38 | 12 | 36 | 53*
N=c1oc2ccc([N+](=O)[O-])cc2cc1C(=O)NCc1ccccc1 | 59* | 5 | 26 | -2 | 15 | 56*
NC(=S)N/N=C/c1coc2cc(Br)ccc2c1=O | 58* | 6 | 28 | -13 | 32 | 58*
N#C/C(N)=C(/C#N)N=Cc1cccc(Cl)c1 | 52* | 3 | -11 | 4 | 1 | 52*
Cc1ccc(C)c(C(=O)COC(=O)c2n[nH]c3ccccc23)c1 | 58* | 7 | 23 | -3 | 36 | 49*
CCC(C)(C)c1ccc(Oc2ccc(N)cc2)cc1 | . | 29 | . | 6 | . | .
COc1cccc2sc3cc(NCc4ccc5c(c4)OCO5)ccc3c(=O)c12 | 68* | 19 | -33 | 0 | 17 | 56*
OCCN1CCN(Cc2cc(Cl)c3cccnc3c2O)CC1 | -4 | 7 | 33 | 1 | 16 | .
Cc1nnc(SCC(=O)N2c3ccccc3CC2C)[nH]c1=O (centres undefined) | -3 | -2 | 11 | 11 | 4 | .
CCOc1ccc(OCC(=O)OCC(=O)N2CCN(S(=O)(=O)c3ccc(C)cc3C)CC2)cc1 | . | -6 | . | . | . | .
CC1(C)C=Cc2c(ccc3c2OC[C@H](c2ccc(O)cc2O)C3)O1 | 75* | 6 | -53 | 106* | 28 | -8
CS(=O)(=O)N1CCN(C(=O)NC23CC4CC(CC(C4)C2)C3)CC1 | -12 | -4 | 13 | -2 | -2 | .
CC(C)(C)c1ccc(O)c(N=Cc2cc(Br)ccc2O)c1 | 69* | 8 | 12 | 1 | 15 | 35
NC(=S)N/N=C/c1coc2ccc(Br)cc2c1=O | 78* | 10 | 18 | -6 | 34 | 75*
CCOC(=O)c1ccc(NC(=O)/C=C/c2cccs2)cc1 | 61* | 1 | 9 | 14 | 19 | 52*
CCOC(=O)N/N=C/c1ccc(N(CC)CC)cc1O | 60* | 4 | 36 | -8 | 37 | 72*
CCOc1ccc(N=C(C)C2=C(O)c3ccccc3C2=O)cc1 | 60* | 3 | 8 | 17 | 17 | 58*
